Test results published in PubChem BioAssay (Tox21).
Records with an inconclusive call do not appear. Activity calls are given as the source filed them. Unless noted, calls follow the shape of the dose curve; as a rule, active = well fitted curve in the direction sought with a large enough effect in the repeat runs; inconclusive = weak or mixed curves; inactive = no such curve, though single readings can be large; an effect the other way counts as inactive or inconclusive.

Key:
[1] = qHTS assay for small molecules that induce genotoxicity in human embryonic kidney cells expressing luciferase-tagged ATAD5 (AID 651632); also: nearly all actives have a fitted effect of over 15% in size
In short: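 Test compounds were delivered by pin tool onto HEK293T reporter cells (2,000/well) expressing ATAD5 fused to luciferase. After 16 hr at 37C, 5% CO2, Amplite was added for 30 min at room temperature and luminescence was measured.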

[2] = qHTS assay for small molecule agonists of the p53 signaling pathway - cell viability (AID 651633; calls by dose curve; also: nearly all actives have a fitted effect of over 30% in size; also: potency is read from the fitted curve at half-maximal effect)
In short: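 p53RE-bla cells were treated with compound for 16 hours at 37 C. Cytotoxicity was then measured as CellTiter-Glo luminescence after 30 min at room temperature.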

[3] = qHTS assay for small molecule disruptors of the mitochondrial membrane potential - cell viability (AID 720634; calls by dose curve; also: nearly all actives have a fitted effect of over 20% in size; also: potency is read from the fitted curve at half-maximal effect)
In short: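 Same-well counter-screen: following the MMP dye addition, CellTiter-Glo was added to 1 hr compound-treated HepG2 cells and luminescence read after 30 min at room temperature.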

[4] = qHTS assay for small molecule disruptors of the mitochondrial membrane potential (AID 720635); also: potency is read from the fitted curve at half-maximal effect
In short: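 HepG2 cells exposed to compound 1 hr at 37C, then Mito-MPS dye 30 min. Ratio read of aggregate (540/590 nm) versus monomer (490/535 nm) fluorescence.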

[5] = qHTS assay to test for compound auto fluorescence at 590 nm (red) in HepG2 cells (AID 720674)
In short: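 HepG2 cells, 2,000 per well in MEM with 10% FBS, attached overnight at 37 C, then got 23 nL compound or DMSO. After 1 hr at 37 C, 5% CO2, red fluorescence was read at 540/590 nm against Rose Bengal sodium as reference.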

[6] = qHTS assay to test for compound auto fluorescence at 535 nm (green) in HepG2 cells (AID 720675)
[7] = qHTS assay to test for compound auto fluorescence at 460 nm (blue) in HEK293 cells (AID 720678)
In short: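 HEK293 cells (2,000 per well, medium with 10% dialyzed FBS) attached for 4-5 hr at 37C, then received compound and stood overnight at 37C, 5% CO2. Blue fluorescence was read at Ex/Em 405/460 nm and expressed relative to triamterene.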

[8] = qHTS assay to test for compound auto fluorescence at 590 nm (red) in HEK293 cells (AID 720679)
In short: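 HEK293 cells (2,000/well, medium with 10% dialyzed FBS) attached for 4-5 hr at 37C, received 23 nL compound and were incubated overnight at 37C, 5% CO2. Red fluorescence was then read at 540/590nm Ex/Em, referenced to Rose Bengal sodium.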

[9] = qHTS assay to test for compound auto fluorescence at 535 nm (green) in HEK293 cells (AID 720680)
[10] = qHTS assay to test for compound auto fluorescence at 460 nm (blue) in HEK293 cell free culture (AID 720681)
In short: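 Compounds were added to cell-free DMEM with 10% FBS and fluorescence read directly. The blue channel used 405 nm excitation and 460 nm emission, with triamterene as the reference fluorophore.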

[11] = qHTS assay to test for compound auto fluorescence at 535 nm (green) in HEK293 cell free culture (AID 720682)
In short: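 Steps: dispense DMEM/10% FBS into empty wells; pin in compound or DMSO; measure fluorescence at 485/535 nm. Values are fluorescein equivalents.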

[12] = qHTS assay to test for compound auto fluorescence at 590 nm (red) in HEK293 cell free culture (AID 720683)
In short: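 Cell-free wells of DMEM with 10% FBS received compound, and intrinsic fluorescence was read at excitation/emission 540/590 nm. Values expressed as equivalence to Rose Bengal sodium.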

[13] = qHTS assay to test for compound auto fluorescence at 590 nm (red) in HepG2 cell free culture (AID 720684)
In short: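 Rose Bengal sodium served as the reference for red signal. Test compounds were dispensed into serum-containing MEM (10% FBS) without cells, and plates were read at 540/590 nm.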

[14] = qHTS assay to test for compound auto fluorescence at 460 nm (blue) in HepG2 cell free culture (AID 720685)
In short: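 Cell-free plates of MEM plus 10% FBS received 23 nL compound or DMSO vehicle; blue-channel (405/460 nm) intensity scored against triamterene as reference fluorophore.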

[15] = qHTS assay to test for compound auto fluorescence at 535 nm (green) in HepG2 cell free culture (AID 720686)
[16] = qHTS assay to test for compound auto fluorescence at 460 nm (blue) in HepG2 cells (AID 720687)
In short: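 HepG2 cells in MEM with 10% FBS, attached overnight at 37 C, were exposed to compound or DMSO for 1 hr at 37 C, 5% CO2. Blue fluorescence was read at 405/460 nm, with triamterene as reference fluorophore.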

[17] = molecular target: Glucocorticoid receptor (Homo sapiens) (UniProt P04150); assay: qHTS assay to identify small molecule agonists of the glucocorticoid receptor (GR) signaling pathway (AID 720691; active = well fitted activation curve with a large enough effect in the signal ratio in the repeat runs, not every such curve was filed as active; the % refers to the signal ratio); details: GR-bla HeLa, beta-lactamase reporter ratio, 18 h; activation: at 62.4 µM (top of the series)
Sequence of Glucocorticoid receptor (Homo sapiens) (P04150 whole entry, looked up): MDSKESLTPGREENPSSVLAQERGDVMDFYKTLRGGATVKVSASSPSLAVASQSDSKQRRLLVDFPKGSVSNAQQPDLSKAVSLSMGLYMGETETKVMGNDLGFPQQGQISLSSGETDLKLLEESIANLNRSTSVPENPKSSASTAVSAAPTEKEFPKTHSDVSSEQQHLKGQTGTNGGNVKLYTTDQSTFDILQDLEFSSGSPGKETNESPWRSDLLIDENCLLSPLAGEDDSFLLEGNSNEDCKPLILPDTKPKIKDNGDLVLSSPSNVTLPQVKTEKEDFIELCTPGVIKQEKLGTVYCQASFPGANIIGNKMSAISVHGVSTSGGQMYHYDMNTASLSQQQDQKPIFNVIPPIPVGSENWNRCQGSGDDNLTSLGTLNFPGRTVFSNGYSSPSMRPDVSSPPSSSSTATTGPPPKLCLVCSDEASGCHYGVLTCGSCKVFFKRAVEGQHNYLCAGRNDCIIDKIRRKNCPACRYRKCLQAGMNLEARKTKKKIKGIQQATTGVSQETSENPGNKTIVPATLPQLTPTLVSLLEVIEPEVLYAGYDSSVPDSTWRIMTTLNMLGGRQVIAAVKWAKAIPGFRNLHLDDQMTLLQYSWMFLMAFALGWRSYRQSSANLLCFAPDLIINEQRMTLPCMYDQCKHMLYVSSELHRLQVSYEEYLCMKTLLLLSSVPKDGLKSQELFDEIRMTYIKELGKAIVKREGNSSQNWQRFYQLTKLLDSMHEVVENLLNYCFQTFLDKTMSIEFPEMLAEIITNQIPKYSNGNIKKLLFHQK
In short: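 A HeLa cervical cancer line expressing GR and a glucocorticoid response element-driven beta-lactamase gene is treated with compounds for 18 h; LiveBLAzer B/G FRET substrate is then applied and fluorescence read.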

[18] = molecular target: Glucocorticoid receptor (Homo sapiens) (UniProt P04150); assay: qHTS assay to identify small molecule antagonists of the glucocorticoid receptor (GR) signaling pathway (AID 720692; active = well fitted inhibition curve with a large enough effect in the signal ratio in the repeat runs, not every such curve was filed as active; the % refers to the signal ratio)
In short: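 GRE-bla HeLa line, dex-stimulated (5 nM final). Compound exposure 18 h, 37 C. Beta-lactamase FRET read after 2 h RT substrate.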

[19] = qHTS assay for small molecules that induce genotoxicity in human embryonic kidney cells expressing luciferase-tagged ATAD5 - cell viability (AID 651634; calls by dose curve; also: nearly all actives have a fitted effect of over 25% in size; also: potency is read from the fitted curve at half-maximal effect)
In short: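 Quantitative high-throughput format. HEK293T cells expressing ATAD5 fused to luciferase were plated at 2,000 cells/well and treated 15.5 hr with compound versus DMSO. Viability was determined by fluorescent live-cell protease substrate, 30 min at 37C.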

Measured: Potency

CCN(CC)CCn1c(=O)c(Cc2ccc(OC)cc2)nc2ccccc21
not listed: [19]
inactive: all other assays above

CC(Cc1ccc(O)c(O)c1)C(C)Cc1ccc(O)c(O)c1 (configuration not stated)
active: [4] 13.7 µM
not listed: [2] | [17] | [18] | [19]
inactive: all other assays above

CCC(C)(C)c1ccc(CC(C)CN2C[C@@H](C)O[C@@H](C)C2)cc1 (some centres not stated)
active: [2] 26.6 µM | [4] 23.7 µM
not listed: [17] | [18] | [19]
inactive: all other assays above

CCCCCCCCCC[N+](C)(CCCCCCCCCC)CCC[Si](OC)(OC)OC
active: [2] 48.6 µM | [19] 48.6 µM | [3] 54.5 µM
not listed: [1] | [4] | [17] | [18]
inactive: all other assays above

CN(C/C=C/c1ccccc1)Cc1cccc2ccccc12
not listed: [19]
inactive: all other assays above

CCN(CC)CC#CCOC(=O)C(O)(c1ccccc1)C1CCCCC1 (configuration not stated)
not listed: [1] | [2] | [3] | [4]
inactive: all other assays above

Clc1nc(C(Cl)(Cl)Cl)c(Cl)c(Cl)c1Cl
active: [2] 61.1 µM | [19] 48.6 µM
not listed: [1] | [4] | [17] | [18]
inactive: all other assays above
